biological target: PGLYRP2; assay: pooled miR-30 sensor sort-seq; sequence = guide strand; settings: shRNA
Further: reference of the scale not given here.

In order of falling sensor-assay potency score (higher = more potent):
1. TTTTGTAGCATCTGGAGTGTTG  -0.0388
2. TAGTCTCCAAGGATGACCCCAT  -0.15
3. TTCTCGTACGTCATGTCGGGCC  -0.387
4. TTCTGCCGTCGGAAGTTGCTGC  -0.417
5. TAGCAATCCGAGTAGGATCCAG  -0.509
6. ATCTGCAGTGGTGACATCTGGA  -0.549
7. TTGGACATCTGGACAGCCTTTT  -0.831
8. ATCTCTTAGAGACACTCCTGGC  -0.911
9. TTAACAGAGATGCCTTGGGGTC  -1.41
10. TCGTACACGTAGCCGTCCGAGC  -1.66

biological target: PGR; assay: as above; settings: shRNA

In order of rising sensor-assay potency score (higher = more potent):
1. TTGACTTCGTAGCCCTTCCAAA  -1.29
2. TTGATTAAGACTTGTCAGCAAA  -0.954
3. TTCGTCTTCCAGCAGCTGCCGA  -0.877
4. TTCTTGGCTAACTTGAAGCTTG  -0.748
5. TTGTGTTGTCATGTCCTGCATA  -0.728
6. TAGTTGATTAAGACTTGTCAGC  -0.703
7. TTGTTTGACAAGATCATGCAAG  -0.044
8. TCAACTGTATGTCTTGACCTGG  -0.016
9. TAACTTCAGACATCATTTCTGG  -0.00174
10. TGTAAGTTGATAGAAACGCTGT  0.269
11. TAAGTTGATAGAAACGCTGTGA  0.39
12. TTGAAGCTTGACAAACTCCTGT  0.608

biological target: PHACTR4; assay: as above; settings: shRNA

In order of falling sensor-assay potency score (higher = more potent):
1. TTAGGTTGCAATATATTGCGTT  0.996
2. TTTGATAACAATGTACCACTGT  0.882
3. TTAAACCTCAGAATCTTCCTGG  0.724
4. TTCATCTTCTTCATCTCGGTAC  0.467
5. TTCCTTTTTCTGATCTTCCTGC  0.429
6. TTGATAACAATGTACCACTGTT  -0.00481
7. TTTCGCATAGATATTTTCCGTT  -0.285
8. TTCTTTAACATGGCATCGCTTG  -0.642
9. TTGACTGAGCTTTCTAGTGAGC  -0.776
10. TCTTGAAGTACAATACACCAGG  -0.827
11. TTCATGAACCTCCATCTCGGAG  -1.12
12. TTCCAGTTGAGCCTAGTCGTTT  -1.14

biological target: PHF15; assay: as above; settings: shRNA

In order of falling sensor-assay potency score (higher = more potent):
1. TCTAACCCTCTCTAGGTCCTGC  0.0914
2. TACATCTGAGTCGCTCATCTCC  -0.519
3. TTGTCCACCTCGTCGGTCTTGG  -0.798
4. TTGTCTGGAGTCGTCCGTGAAC  -1.11
5. TAATATAGTCCGCATTTCCAGG  -1.26
